# Source: PubChem BioAssay AID2315 (National Center for Advancing Translational Sciences (NCATS), 2010)
# Screen size: about 290,000 compounds; about 27,000 (9.3%) were called active. Rule as the data show it: active = inhibition mostly above about 28% (no sharp cut-off); inactive = mostly below about 43%. The entries come from a sample that favours actives as a whole.
# Test: A qHTS for Small Molecule Inhibitors of Shiga Toxin; also: 0% is about no effect
# Conditions: Vero cells, Shiga toxin protein synthesis inhibition reporter; at 38.7 µM, hits give high values
row,SMILES,inhibition
1,FC(F)(F)c1cccc(N/N=C/c2ccccc2)c1,33.8% (inactive)
2,Cc1ccc(SCc2c(C(=O)N/N=C/c3cccnc3)nnn2-c2nonc2N)cc1,-5.04% (inactive)
3,O=[N+]([O-])c1ccccc1/C=C/CN1CCCC(CO)C1 (stereo not drawn),-4.92% (inactive)
4,Cc1cc(C)n(-c2ccc(NC(=O)C3CCCCN3C(=O)c3cccs3)cc2)n1 (stereo not drawn),11% (inactive)
5,CC1CCCCC1NC(=O)CSc1nnc(-c2ccncc2)n1CCCN(C)C (stereo not drawn),-1.04% (inactive)
6,CCOC(=O)c1c(S(=O)(=O)Nc2ccc(CN3CCC(C)CC3)cc2)c(C)n(C)c1C,-3.73% (inactive)
7,Cc1c2cnn(CC(=O)NCCCN3CC(C)CC(C)C3)c(=O)c2c(C)n1Cc1ccc(Cl)cc1 (stereo not drawn),10.2% (inactive)
8,CN(C(=O)CSc1nc(C2CC2)nc2ccccc12)c1nc(-c2ccccc2)cs1,14.4% (inactive)
9,O=C(NC(=S)NC1CCCCC1)c1ccc(Cl)cc1,-12.4% (inactive)
10,COc1ccc(-c2nn(-c3ccccc3)cc2C(=O)Nc2nc(CC(C)=O)ns2)cc1,-2.47% (inactive)
11,CC(C)C(OC(=O)c1cccs1)C(=O)NC1CCCCC1 (stereo not drawn),8.34% (inactive)
12,CC(C)=CCN1CCN(CCCc2ccccc2)CC1CCO (stereo not drawn),-4.24% (inactive)
13,O=C(c1cccc([N+](=O)[O-])c1)N1CCN(C(=O)c2ccco2)CC1,-3.08% (inactive)
14,O=C(NCCCN1CCOCC1)c1cc(-c2cccc(O)c2)on1,23.1% (inactive)
15,Cc1cc(C)c(OCCN2CC(C)OC(C)C2)c(Br)c1 (stereo not drawn),14.6% (inactive)
16,COc1ccc(-c2onc3ccc(C(C)=O)cc23)cc1,-4.4% (inactive)
17,O=C(Nc1ccc(Br)cn1)c1ccc([N+](=O)[O-])cc1Cl,119% (active)
18,O=C(Nc1ccc2c(c1)OCCO2)C1CCCN(c2ncccn2)C1 (stereo not drawn),66.6% (active)
19,CC(=O)Nc1cccc(-c2nc3ccccc3s2)c1C,60.4% (active)
20,COc1ccccc1C(=O)Nc1ccc(OCc2nnc3c4ccccc4c(C)nn23)cc1,6.17% (inactive)
21,CCCc1nc(-c2cc3cc(C)ccc3[nH]c2=O)no1,-2.41% (inactive)
22,Cc1csc(Nc2ccc(Cl)cc2)[n+]1-c1ccc(Cl)cc1,19.3% (inactive)
23,CNC(=O)c1ccc(NC(=O)c2cccc(C(F)(F)F)c2)cc1,-2.63% (inactive)
24,CCNC(=S)NNC(=O)c1ccc2ncccc2c1,38% (inactive)
25,CSCc1cc(N2CCOCC2)nc(SCc2ccc(Cl)cc2Cl)n1,30.9% (active)
26,CN(Cc1cnccn1)C(=O)c1cc(COc2cccc(C(F)(F)F)c2)on1,60.3% (active)
27,CCCc1nnc(NC(=O)CCC(=O)NC2CC2)s1,-4.93% (inactive)
28,COc1ccc(N=Nc2c(-c3ccc(OC)cc3)[nH]oc2=O)cc1,-1.4% (inactive)
